Drawing on PubChem BioAssay, this text covers composite z-score and z-score for 5 compounds.

Calls of active or inactive are those of the source. Unless noted, the rule behind the calls is not given here.

Assay [1] can be described thus: compounds binding Alexa647 anti-His antibody – biochemical, small-molecule microarray, 635 nm fluorescence, artefact control for SMM control protein annotation, primary screen (AID 1128).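 Note: score merges feature fluorescence with signal-to-noise for each printed compound spot.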 The note with it: higher = more signal.
The subject of assay [2] is Human papillomavirus type 1a E7 protein (residues 1-88). As to the kind of experiment: HPV1a E7 small-molecule binders, primary screen, biochemical, small-molecule microarray, residues 1-88, 635 nm (AID 1129). The conditions noted are these: small-molecule microarray binding, fluorescence 635 nm; higher = more signal.
Assay [3] addresses Focal adhesion kinase 1 (Homo sapiens) (UniProt Q05397). As to the kind of experiment: PTK2 protein binding on printed compound slides – biochemical, small-molecule microarray, 635/667 nm fluorescence, BSA, DTT, primary screen (AID 1130).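 Note: composite of spot emission at 667 nm and signal to noise over triplicate slides.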 The note with it: 635 nm fluorescence, higher = more signal.
Assay [4] has as its system Fibrinogen (Alexa647-labelled). As to the kind of experiment: Alexa647-fibrinogen binding to printed small molecules – biochemical, small-molecule microarray, 635/667 nm fluorescence, artefact control for SMM control-protein annotation, profiling panel (AID 1131).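 Note: z-score merges 667 nm fluorescence with per-spot signal-to-noise over triplicate slides.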 The note with it: fibrinogen-A647 binding fluorescence, higher = more signal.
Assay [5] addresses Follistatin (Homo sapiens) (UniProt P19883). As to the kind of experiment: FST protein binding to printed compounds – biochemical, small-molecule microarray, 635/667 nm fluorescence, primary screen (AID 1132). The conditions noted are these: 635 nm fluorescence, higher = more signal.
For assay [6], the target named is Fibroblast growth factor 2 (Homo sapiens) (UniProt P09038). The assay can be described thus: basic fibroblast growth factor binding to printed compounds – biochemical, small-molecule microarray, 635/667 nm fluorescence, primary screen (AID 1133). The note with it: FGF2, fluorescence 635/667, higher = more signal.
Sequence of Fibroblast growth factor 2 (Homo sapiens) (P09038 whole entry, looked up): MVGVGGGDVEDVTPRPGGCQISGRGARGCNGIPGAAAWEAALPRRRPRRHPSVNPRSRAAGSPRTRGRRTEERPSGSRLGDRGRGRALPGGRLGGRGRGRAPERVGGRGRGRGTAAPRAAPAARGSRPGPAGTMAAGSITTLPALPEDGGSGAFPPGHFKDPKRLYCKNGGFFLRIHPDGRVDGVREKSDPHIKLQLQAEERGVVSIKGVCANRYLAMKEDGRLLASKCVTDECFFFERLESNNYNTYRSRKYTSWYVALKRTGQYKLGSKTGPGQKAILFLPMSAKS
A short description of assay [7]: JC-1 mitochondrial potential readout, lung cancer cells – cell-based, A549, JC-1 fluorescence, basal, 24 h, 100 nL, profiling panel (AID 1138).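 Note: A549 lung adenocarcinoma cells under basal conditions with no added stimulus; test concentration not given here.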 The note with it: higher = more signal.
For the next assay, the system named is Lefty1. The assay can be described thus: Lefty1 protein binding to printed compounds – biochemical, small-molecule microarray, 635/667 nm fluorescence, primary screen (AID 1139). The conditions noted are these: fluorescence 635/667, higher = more signal.
Assay [8] relates to wheat germ agglutinin (Triticum aestivum), Alexa647-labelled. As to the kind of experiment: Alexa647-WGA lectin binding to printed small molecules – biochemical, small-molecule microarray, 635/667 nm fluorescence, artefact control for SMM control-protein annotation, profiling panel (AID 1140).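 Note: score merges 667 nm feature emission with signal to noise over triplicate slides.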 The conditions noted are these: WGA-A647 binding, 635 nm fluorescence, higher = more signal.

In assay [9] the target is Luciferin 4-monooxygenase (Photinus pyralis) (UniProt P08659). The assay can be described thus: inhibition of purified Photinus pyralis luciferase – biochemical, luminescence, purified enzyme, 2006 set, primary screen (AID 1141).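 Note: cell-free assay with purified firefly luciferase at 100 ng per well in PBS; test concentration not given here.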 The conditions noted are these: purified firefly luciferase, SteadyGlo luminescence, 30 min; higher = more signal, called active from +8 up or from −8 down.
Sequence of Luciferin 4-monooxygenase (Photinus pyralis) (P08659 whole entry, looked up): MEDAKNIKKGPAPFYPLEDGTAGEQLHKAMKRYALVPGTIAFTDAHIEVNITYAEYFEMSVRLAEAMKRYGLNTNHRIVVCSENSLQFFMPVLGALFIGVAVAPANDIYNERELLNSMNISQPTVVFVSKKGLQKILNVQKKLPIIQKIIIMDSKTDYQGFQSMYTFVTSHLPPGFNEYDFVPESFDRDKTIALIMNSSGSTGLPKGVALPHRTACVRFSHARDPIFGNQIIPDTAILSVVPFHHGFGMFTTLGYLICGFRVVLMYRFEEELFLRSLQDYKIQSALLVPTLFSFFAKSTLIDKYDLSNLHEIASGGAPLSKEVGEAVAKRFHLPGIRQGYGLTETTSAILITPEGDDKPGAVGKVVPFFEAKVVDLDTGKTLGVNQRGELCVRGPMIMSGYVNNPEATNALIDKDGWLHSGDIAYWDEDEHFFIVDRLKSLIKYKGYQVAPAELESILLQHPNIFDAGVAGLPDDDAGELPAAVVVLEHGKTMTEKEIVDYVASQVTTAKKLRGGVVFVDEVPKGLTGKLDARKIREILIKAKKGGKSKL

The test system of assay [10] is Wnt5a (protein binding on small-molecule microarray). The assay can be described thus: small molecules binding Wnt5a protein – biophysical, small-molecule microarray, 635/667 nm fluorescence, primary screen (AID 1142).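 Note: fluorescence read at 667 nm with signal to noise per printed feature.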 The note with it: 635 nm fluorescence, higher = more signal.
Assay [11] is described as follows: ATP-based viability of Huh7 replicon cells – cell-based, CellTiter-Glo luminescence, basal, 48 h, cytotoxicity control for HCV replication inhibitor project, primary screen (AID 1143).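 Note: Huh7 hepatoma cells carrying a hepatitis C replication reporter with no stimulus; test concentration not given here.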 The note with it: higher = more signal, called active from +8 up or from −8 down. On the technique in general: Replicon systems follow genome replication, usually without infectious particles.

Assay [12] can be described thus: Pseudomonas biofilm growth suppression – PAO1 strain, BacTiter-Glo luminescence, LB-PBS, primary screen (AID 1144). The note with it: P. aeruginosa PAO1 biofilm, 12 h, higher = more signal.
Assay [13] can be described thus: basal CRE-LacZ reporter activity in PC12 – cell-based, unstimulated, primary screen (AID 1145). The conditions noted are these: no forskolin, luminescence, 4.5 h, higher = more signal, called active from +8 up or from −8 down.
Assay [14] in a line: forskolin-driven CRE-LacZ activity in PC12 – cell-based, CRE-LacZ reporter, forskolin-stimulated, primary screen (AID 1146).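 Note: PC12 cells with 6xCRE LacZ reporter stimulated by forskolin 10 µM; beta-galactosidase reporter signal reflecting CREB driven transcription.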 The conditions noted are these: luminescence, 4.5 h, higher = more signal, called active from +8 up or from −8 down.
The target of assay [15] is Streptavidin (Streptomyces avidinii) (UniProt P22629). The assay can be described thus: compounds binding control protein streptavidin – biophysical, small-molecule microarray, 635/667 nm fluorescence, artefact control for SMM compound annotation, primary screen (AID 1147).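 Note: signal reflects streptavidin binding to arrayed compounds as a control protein.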 The conditions noted are these: higher = more signal.
Sequence of Streptavidin (Streptomyces avidinii) (P22629 whole entry, looked up): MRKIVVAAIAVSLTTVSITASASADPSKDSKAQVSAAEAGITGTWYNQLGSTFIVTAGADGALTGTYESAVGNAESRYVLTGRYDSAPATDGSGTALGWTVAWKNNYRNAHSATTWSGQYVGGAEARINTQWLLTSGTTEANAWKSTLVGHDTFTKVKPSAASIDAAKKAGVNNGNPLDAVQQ
Assay [16] is described as follows: probe aInhba binding on compound microarray – biochemical, small-molecule microarray, 635/667 nm fluorescence, primary screen (AID 1148).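 Note: score merges 667nm spot fluorescence with signal-to-noise for antibody binding to printed compounds.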 The note with it: higher = more signal.
In assay [17] the target is Torsin-1A (Homo sapiens) (UniProt O14656). The assay can be described thus: TOR1A wild-type binding on microarray – cell lysate, small-molecule microarray, lysate, 635/667 nm, primary screen (AID 1149). The conditions noted are these: COS7 hTOR1A-WT lysate, 635 nm fluorescence, higher = more signal.
Sequence of Torsin-1A (Homo sapiens) (O14656 whole entry, looked up): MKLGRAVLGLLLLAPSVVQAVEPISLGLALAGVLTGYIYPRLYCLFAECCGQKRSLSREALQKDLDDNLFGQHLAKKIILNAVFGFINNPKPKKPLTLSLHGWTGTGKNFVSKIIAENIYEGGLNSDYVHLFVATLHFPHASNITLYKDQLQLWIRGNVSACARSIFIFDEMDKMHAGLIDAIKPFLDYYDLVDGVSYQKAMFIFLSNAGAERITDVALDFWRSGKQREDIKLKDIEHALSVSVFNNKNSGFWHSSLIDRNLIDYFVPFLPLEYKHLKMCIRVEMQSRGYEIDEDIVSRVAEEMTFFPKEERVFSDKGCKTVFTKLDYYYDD
Assay [18] shares this target. As to the kind of experiment: torsin A mutant lysate binding on microarrays – cell lysate, small-molecule microarray, COS7 lysate, 635/667 nm fluorescence, primary screen (AID 1150).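 Note: score pools 667 nm emission and signal to noise measuring lysate protein binding.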 The conditions noted are these: COS7 hTOR1A mutant lysate, 635 nm fluorescence, higher = more signal.
Assay [19] relates to Sonic hedgehog protein (Shh). As to the kind of experiment: Sonic hedgehog microarray binding compounds – biochemical, small-molecule microarray, 635/667 nm fluorescence, primary screen (AID 1151).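 Note: Shh protein binding to compounds spotted on small-molecule microarray slides; score combines spot fluorescence intensity with signal-to-noise across triplicate slides.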 The note with it: 635 nm fluorescence, higher = more signal.

Sequence of Focal adhesion kinase 1 (Homo sapiens) (Q05397 whole entry, looked up): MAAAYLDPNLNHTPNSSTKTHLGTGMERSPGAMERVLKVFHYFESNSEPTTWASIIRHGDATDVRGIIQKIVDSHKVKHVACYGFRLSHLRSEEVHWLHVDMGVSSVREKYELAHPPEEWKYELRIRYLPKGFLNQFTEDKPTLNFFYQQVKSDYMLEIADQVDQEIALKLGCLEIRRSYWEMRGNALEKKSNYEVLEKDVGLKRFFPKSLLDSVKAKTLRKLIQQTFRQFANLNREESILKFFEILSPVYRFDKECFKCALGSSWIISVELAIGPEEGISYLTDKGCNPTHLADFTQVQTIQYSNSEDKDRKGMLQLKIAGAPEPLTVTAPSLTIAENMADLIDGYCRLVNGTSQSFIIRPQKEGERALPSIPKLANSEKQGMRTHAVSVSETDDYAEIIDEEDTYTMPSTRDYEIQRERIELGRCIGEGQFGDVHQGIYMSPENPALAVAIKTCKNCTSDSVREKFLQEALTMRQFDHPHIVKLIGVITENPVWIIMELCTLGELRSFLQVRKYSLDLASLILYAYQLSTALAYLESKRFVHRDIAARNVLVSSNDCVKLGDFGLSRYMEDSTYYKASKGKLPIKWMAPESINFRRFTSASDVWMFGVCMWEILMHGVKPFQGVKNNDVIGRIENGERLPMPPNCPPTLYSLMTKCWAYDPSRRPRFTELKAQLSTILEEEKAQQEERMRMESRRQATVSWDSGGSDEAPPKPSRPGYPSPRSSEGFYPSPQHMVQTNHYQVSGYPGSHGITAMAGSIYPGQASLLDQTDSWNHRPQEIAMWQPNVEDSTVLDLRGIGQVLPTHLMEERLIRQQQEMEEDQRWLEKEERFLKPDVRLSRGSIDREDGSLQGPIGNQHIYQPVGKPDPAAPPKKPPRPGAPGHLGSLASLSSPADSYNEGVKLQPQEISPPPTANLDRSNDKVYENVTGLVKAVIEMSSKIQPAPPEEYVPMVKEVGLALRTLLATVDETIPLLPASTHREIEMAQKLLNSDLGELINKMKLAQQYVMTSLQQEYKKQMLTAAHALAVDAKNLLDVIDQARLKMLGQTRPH
Sequence of Follistatin (Homo sapiens) (P19883 whole entry, looked up): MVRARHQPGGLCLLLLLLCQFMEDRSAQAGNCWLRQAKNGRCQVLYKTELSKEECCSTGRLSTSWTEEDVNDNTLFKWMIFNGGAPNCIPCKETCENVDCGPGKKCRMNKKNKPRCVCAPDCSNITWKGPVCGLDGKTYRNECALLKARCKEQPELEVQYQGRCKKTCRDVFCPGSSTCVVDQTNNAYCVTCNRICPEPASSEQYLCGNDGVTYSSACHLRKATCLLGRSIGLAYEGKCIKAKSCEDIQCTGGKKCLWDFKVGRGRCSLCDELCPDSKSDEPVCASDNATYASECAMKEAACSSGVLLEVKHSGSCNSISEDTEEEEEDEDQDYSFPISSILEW

Turning to `N[C@@H](Cc1ccccc1)Cn1cc(-c2ccccc2)nn1`, the composite z-score in assay [1] is -0.0727; in assay [2], 0.184; in assay [3], -0.0983; in assay [4], 0.274; in assay [5], 0.219; in assay [6] it was -0.311. The composite z-score was -0.155 with Lefty1; 0.441 in assay [8]; -0.15 in assay [10]; 0.861 in assay [15]; -0.0963 in [16]; -0.0409 with Torsin-1A (Homo sapiens) [17]. For the same compound, the figures for the composite z-score (in the assay with Torsin-1A (Homo sapiens) [18]; in assay [19]) were -0.0827 and 0.0939, respectively. The z-score in [7] was 0.805; in [9], -1.32 (inactive); in [11], -2.58 (inactive); in assay [12], -0.244 (inactive); in [13], 0.0035 (inactive); in assay [14], 0.292 (inactive).

Regarding `CCOC(=O)C[C@H]1[C@H](OC(=O)Cc2ccc3c(c2)OCO3)[C@@H](NC(=O)C2CCCCC2)c2cc(OCCCO)ccc2N1C(=O)Cc1ccc(OC)cc1`, the composite z-score in assay [1] came to 0.135; in assay [2], 0.807; in [3], 0.673; in assay [4] it was 0.66; in assay [5] it was 0.139; in [6], 0.221. Moreover, the composite z-score in the assay on Lefty1 came to 0.333; in assay [8], 0.0679; in assay [10] it was 0.142; in [15], 0.219; in assay [16], 0.0301; in the assay with Torsin-1A (Homo sapiens) [17] it was 0.146. For the same compound, the composite z-score with Torsin-1A (Homo sapiens) [18] worked out at 0.511; in assay [19] it was 0.541. In addition, the z-score in [7] is 2.5; in assay [9] it was -1.27 (inactive); in assay [11], -1.15 (inactive); in [12], -0.0589 (inactive); in assay [13], 6.93 (inactive); in [14], -0.943 (inactive).

As to `O=C1C2C=CC(C(O)c3ccc(-c4ccccc4)s3)N(n3cnnc3)C2C(=O)N1Cc1ccccc1` (stereo not given), the composite z-score in assay [1] is 1.46; in assay [2], -0.283; in [3], 0.0347; in [4], 0.708; in assay [5], -0.279; in [6], -0.625. In addition, the composite z-score in the assay with Lefty1 was -0.69; in assay [8], 0.525; in assay [10], -0.18; in assay [15] it was -0.116; in assay [16], -0.0087; with Torsin-1A (Homo sapiens) [17] it was -0.412. Also, the composite z-score with Torsin-1A (Homo sapiens) [18] was -0.468; in [19], -0.683. Moreover, the z-score in assay [7] is -1.32; in assay [9], 1.77 (inactive); in assay [11], -0.291 (inactive); in assay [12], -0.669 (inactive); in [13] it was 0.481 (inactive); in assay [14] it was 0.288 (inactive).

On to `O=C(CS)NCCCCCCNC(=O)[C@H]1C[C@H]2C(=O)N3CCC[C@H]3C(=O)N2[C@H]1c1cccc(OCCO)c1`, for which the composite z-score in [1] came out at 1.7; in assay [2], 1.23; in [3] it was 0.615; in assay [4], 0.0353; in assay [5], 1.28; in [6], 1.19. The composite z-score in the assay on Lefty1 is 0.731; in assay [8], 0.658; in assay [10], 0.35; in assay [15] it was 0.359; in [16], -0.0917; with Torsin-1A (Homo sapiens) [17], 0.536. The composite z-score was 1.31 in the assay with Torsin-1A (Homo sapiens) [18] and 1.52 in [19]. The z-score was -0.145 in assay [7]; -0.135 (inactive) in assay [9]; -0.521 (inactive) in assay [11]; -0.357 (inactive) in [12]; 0.549 (inactive) in assay [13]; 0.581 (inactive) in assay [14].

`O=C1N(CCS(=O)(=O)c2ccccc2)Cc2ccccc2[C@H]2OC(c3ccc(OCCCO)cc3)=N[C@@]12CCS(=O)(=O)c1ccccc1`: the composite z-score in assay [1] was 2.44; in assay [2], 1.21; in assay [3] it was 0.772; in assay [4] it was 0.561; in assay [5], 1.33; in [6] it was 1.31. The composite z-score was -0.0425 with Lefty1; 1.09 in assay [8]; 1.05 in [10]; 0.421 in assay [15]; 0.0831 in assay [16]; 0.307 in the assay with Torsin-1A (Homo sapiens) [17]. The values for the composite z-score (in the assay with Torsin-1A (Homo sapiens) [18]; in assay [19]) were -0.0941 and 0.806, respectively. Further, the z-score in [7] is -1.15; in assay [9], -1.7 (inactive); in assay [11] it was -1.07 (inactive); in assay [12] it was -0.447 (inactive); in [13], 0.881 (inactive); in [14] it was -1.33 (inactive).
